Most compounds without a hit are left out; they make up all but 2.5% or so of the library.
MARV entry inh – qHTS for inhibitors of binding or entry into cells for Marburg Virus; Potency, µM (series often up to 37.8 µM), inactives show at the top dose activity change, negative = inhibition, most hits filed as inhibitors; 300,000 tested, 1.8% active; Marburg virus pseudotyped entry inhibition, cell reporter; calls by dose curve; tested in HEK293 cells
VACV mCherry inh – qHTS for Stage-Specific Inhibitors of Vaccinia Orthopoxvirus: mCherry Reporter Primary qHTS; Vaccinia virus mCherry reporter infection, fluorescence; 310,000 tested, 0.63% active; Potency, µM (doses to about 36.5 µM), inactives show top-dose activity change, negative = inhibition, most hits filed as inhibitors; AID 720579, 2013; calls by dose curve; tested in A549 cells; further: nearly all actives have a fitted effect of over 35% in size
Vaccinia Venus – qHTS for Stage-Specific Inhibitors of Vaccinia Orthopoxvirus: Venus Reporter Primary qHTS; Vaccinia virus Venus reporter expression, fluorescence; Potency, µM (series often up to 36.5 µM), for inactives: at the highest dose activity change, negative = inhibition, actives largely listed as inhibitors; 330,000 tested, 0.46% active; AID 720580, 2013; calls by dose curve; tested in A549 cells; further: nearly all actives have a fitted effect of over 30% in size
LASV entry inh – qHTS for Inhibitors of binding or entry into cells for Lassa Virus; Lassa virus pseudotype entry inhibition, cell reporter; Potency, µM (series often up to 37.9 µM), without a hit: at the top dose activity change, negative = inhibition, hits mostly inhibitors; 300,000 tested, 1.2% active; calls by dose curve; tested in HEK293 cells; further: nearly all actives have a fitted effect of over 50% in size
Numbers without * were called inactive; i = inactive; ? = inconclusive; . = not tested or not shown; [ ] = dose if it differs, or a comment. On the % scale 0 is the no-effect control and ±100 the full control effect; potency means the concentration at half of the fitted maximal effect.

SMILES | MARV entry inh | VACV mCherry inh | Vaccinia Venus | LASV entry inh
CCOc1cc(N(CC)CC)ccc1/C=C(/C#N)c1nc2ccccc2[nH]1 | 13µM* | . | . | -15%
COC(=O)c1sc(NC(=O)COc2ccccc2C)nc1C | 4%[46.1 µM] | i | -1% | -2%
C#CC1(O)CCC2C3CCC4=CC(=O)CCC4=C3C=CC21C (stereo not given) | 0% | -4% | -2% | -9%[46.1 µM]
CC(CCC(=O)OC[C@H]1O[C@H](C#Cc2ccccc2)C=C[C@H]1Oc1ccc(C)cc1)=NOC[C@@H](O)[C@H]1O[C@@H]2OC(C)(C)O[C@H]2[C@@H]1O | -2%[14.2 µM] | . | . | 1%[14.3 µM]
CCC1CN(Cc2cn[nH]c2-c2ccc(F)cc2)Cc2cc(OC)ccc2O1 (stereo not given) | . | -13% | -16% | .
C#CCN(C[C@@H]1[C@@H](OC(=O)NCc2ccccc2F)[C@@H](OC(=O)NCc2ccccc2F)Cn2c(=O)n(CCCCCC)c(=O)n21)S(=O)(=O)c1ccc(C)cc1 | . | -26% | -24% | .
Cc1cc(C)cc(NS(=O)(=O)c2ccc3[nH]cc(C(=O)NCc4ccco4)c(=O)c3c2)c1 | ? | 10µM* | 11µM* | ?
COc1ccccc1OC(=O)c1ccc(SC)cc1OC | ? | i | -8% | 10µM*
CCCCN(CCCC)CCNC(=O)CSCc1ccc(C)cc1 | 7.1µM* | -15% | -16% | -11%[46.1 µM]
COC(=O)CC=C[C@@H](C)[C@@H](C=NOC[C@@H](O)COCc1ccco1)OC | -14%[14.2 µM] | . | . | .
CN1CCN(Cc2cc(COCc3ccccc3)c3cccnc3c2O)CC1 | 6.3µM* | 28µM* | ? | ?
Clc1ccc2c(SCC3CO3)c3ccccc3nc2c1 (stereo not given) | ? | i | ? | 20µM*
COc1cccc(C(=O)N(Cc2cc3cc4c(cc3nc2N(C)C)OCO4)CC2CCCO2)c1 (stereo not given) | . | 8% | 3% | .
COC(=O)/C=c1\s/c(=C(/C#N)C(=O)NCc2ccco2)n(-c2ccccc2)c1=O | -4% | . | . | .
COC(=O)N[C@H](CC(C)=O)c1cccc(F)c1 | -7%[14.2 µM] | . | . | .
COc1ccc(-c2csc(NC(=O)c3ccc(OCC(=O)N4CCOCC4)c(OC)c3)n2)cc1OC | 11µM* | ? | ? | ?
Cc1nn(C)c(C)c1/C=C(/C(=O)C(C)(C)C)n1cncn1 | ? | -14% | -1% | ?
COCC(=O)Nc1cc(C(=O)N2CCN(c3ccccc3)C(=O)C2)cc2nc(-c3ccccc3)n(C)c12 | . | -13% | -5% | .
Cc1ccc(-c2nn(C)c(=O)c3ccccc23)cc1S(=O)(=O)NCCN(C)C | 11µM* | 1% | -10% | -21%[46.1 µM]
Cc1ccc(OC(C)C(=O)Nc2ccc(C)c(S(=O)(=O)Nc3ccc(C)cc3C)c2)cc1 (stereo not given) | ? | ? | ? | 16µM*
CC(=O)OC(C)(C)/C=C/C(=O)C(C)(O)C1C(O)CC2(C)C3CC=C4C(CC(O)C(=O)C4(C)C)C3(C)C(=O)CC12C (stereo not given) | ? | ? | 40µM* | 0.13µM*
CC(C)COc1ccc(Nc2ncnc3ccc(Br)cc23)cc1 | 1%[46.1 µM] | -7% | -4% | 9%[46.1 µM]
CN1CCN(CCCN2c3ccccc3Sc3ccc(C(F)(F)F)cc32)CC1 | 6.5µM* | ? | ? | 13µM*
C=CCC[C@H](Cc1ccc(F)cc1)C(=O)OC[C@@H](NC(=O)[C@@H](CC=C)CC(=O)N(CCO)Cc1ccccc1)C(C)(C)C | . | ? | 13µM* | .
C=CCN1c2ccccc2[C@]23CCC(=O)N(Cc4cc(OC)c(OC)c(OC)c4)C2=NC(C(=O)OC)=C(C(=O)OC)[C@H]13 | -7%[14.2 µM] | . | . | .
SMILES | MARV entry inh | VACV mCherry inh | Vaccinia Venus | LASV entry inh
Cc1ccnc(NC(=O)c2cc3ccccc3o2)c1 | 1.1µM* | i | -4% | ?
Fc1ccc(CNCCc2c[nH]c3ccccc23)cc1 | 10µM* | ? | -13% | -26%[46.1 µM]
Oc1c(C(Nc2ccccn2)c2ccccn2)ccc2cccnc12 (stereo not given) | ? | ? | 10µM* | ?
CCOC(=O)CNC(=O)C1CCCCC1 | . | -15% | -13% | .
COc1ccc(Oc2ccccc2/C=N/O)cc1 | ? | . | ? | -11%
CCOC(=O)c1ccc(NC(=S)N(CCCN2CCN(C)CC2)Cc2cccs2)cc1 | ? | -14% | -17% | .
CSc1ccccc1C(=O)N1CCN(c2cccc(Cl)c2)CC1 | ? | ? | ? | 5.6µM*
CCOC(=O)NN=C1C[C@@H](O)[C@@H](O)[C@@H]2[C@H]3C(=O)N([C@@H](C)c4ccccc4)C(=O)[C@@H]3CC[C@@H]12 | -22%[14.2 µM] | . | . | .
CCC(C)NC(=O)c1cn(CC)c2cc(N3CCN(C(=O)c4ccco4)CC3)c(F)cc2c1=O (stereo not given) | 4%[46.1 µM] | 5µM* | ? | ?
C=C(C(=O)c1ccccc1)C(C)CC(=O)c1ccccc1 (stereo not given) | ? | ? | -25% | ?
CSc1nnc(CNS(=O)(=O)c2ccc(F)cc2F)n1-c1ccccc1C | . | i | 0% | .
O=C(/C=C/c1ccc([N+](=O)[O-])cc1)NCc1ccccn1 | 24% | i | -5% | 11%
COc1ccccc1CN1CCOc2ccc(C(C)(O)COc3ccccc3)cc2C1 (stereo not given) | . | -15% | -10% | .
CC(=O)Oc1ccccc1C(=O)C=Cc1cccc([N+](=O)[O-])c1 | ? | 14µM* | ? | ?
O=C(CCCOc1ccc(Cl)cc1Cl)N/N=C/c1ccccc1 | ? | -20% | ? | ?
CC(C)c1ccc(NC(=S)N2CCCC(c3ccc(F)cc3)=N2)cc1 | 2.5µM* | -8% | 0% | -24%[46.1 µM]
COc1ccc(-c2csc3ncnc(Nc4cccc(OC)c4)c23)cc1 | . | -8% | 10% | -18%[46.1 µM]
Cc1nc(N2CCN(c3ccccn3)CC2)c2c(C)c(C(=O)N3CCN(c4ccccc4F)CC3)sc2n1 | 7.9µM* | -26% | -21% | ?
Cc1cc(C)c(OCC(=O)NCC2COc3ccccc3O2)c(C)c1 (stereo not given) | 3.5µM* | i | -7% | -2%
CCOc1ccc(C(=O)C[n+]2cccc3cc(C)ccc32)cc1 | 7.1µM* | i | 4% | ?
Nc1nc(-c2ccccc2)cc(-c2ccccc2O)n1 | -26% | ? | 11µM* | -1%
Cc1cccc(C2c3[nH]c4ccccc4c3CCN2C(=O)c2nn(C)c(=O)c3ccccc23)n1 (stereo not given) | ? | 3% | -6% | 11µM*
Cn1c(=O)c(/C=C/c2ccccc2)nc2ccccc21 | ? | i | -16% | -16%
COC(=O)c1ccc([C@H]2/C(=C(\O)c3ccc(OC)cc3)C(=O)C(=O)N2Cc2ccco2)cc1 | -4% | . | . | .
Cc1ccc2c(c1)CN(C(=O)CC(c1ccccc1)c1ccco1)CC(C)O2 (stereo not given) | . | ? | -26% | .
SMILES | MARV entry inh | VACV mCherry inh | Vaccinia Venus | LASV entry inh
COc1ccc(CCN2CCC(CNC(=O)c3cnn(-c4ccc(C)cc4)c3C3CCN(C(=O)OC(C)(C)C)CC3)CC2)cc1 | . | ? | 11µM* | ?
O=C(CN1C(=O)c2ccccc2S1(=O)=O)c1ccc(Cl)cc1Cl | 0.28µM* | i | -10% | 0.56µM*
C=CCOC(=O)N[C@H](C(C(=O)OC)=C(C)NCc1ccccc1)c1cccc(OC)c1 | -13%[14.2 µM] | . | . | .
CNC(=O)NC(=O)CN1C=NC2SC(c3ccccc3)C=C2C1=O (stereo not given) | -2%[46.1 µM] | . | . | .
CCOC(=O)c1ccc(N=c2scc(C)n2CC)cc1 | 5.6µM* | i | 12% | ?
CN1c2ccccc2[C@@]2(O)C(=O)[C@@]1(C)[C@@H]1CCC=C[C@H]12 | 10%[14.2 µM] | . | . | ?
Cc1nn(Cc2ccccc2)c(C)c1/C=N/NC(=O)CNc1cccc(C(F)(F)F)c1 | . | -26% | ? | .
COC(=O)C1=C(C)N(Cc2ccccc2)C(=NCCc2c[nH]c3ccccc23)N[C@H]1c1cccc(F)c1 | . | ? | 13µM* | .
Cc1cnc(SCC2CCCO2)nc1C1CCCN(C(=O)C2=NNC(=O)CC2)C1 (stereo not given) | . | -15% | -13% | .

High-throughput results as filed in PubChem.
